The source of these data is the supplement of paper PMC6522484.

SMILES strings stand for the structures. ± gives the standard deviation of the averaged measurements.

The test system of test [1] is DLD1. Kind of test: cell viability (CellTiter-Glo) relative to plate median (fraction of plate median); higher = more viable cells. Conditions: 5 µM; treatment time 24 h; reporter: 7TFP. In short, it runs like this: (§1)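 Values are well luminescence normalised to the plate median, from either a firefly luciferase or a CellTiterGlo readout on parallel plates. The cells, colorectal cancer lines stably transduced with lentiviral 7TFP or TCF4/Wnt firefly luciferase reporters, were treated with library compounds at a final 5 µM for 24 h. The mean of two independent replicates is listed.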
On the technique in general: Cellular ATP, detected with luciferase, serves as a proxy for viable cell number.

Test [2] concerns HCT116. The test is described as above. As to conditions: 5 µM; treatment time 24 h; reporter: TCF4/Wnt. In short, it runs like this: as §1
The subject of test [3] is SW480. Described as above. Conditions: 5 µM; treatment time 24 h; reporter: 7TFP. In short, it runs like this: as §1
Test [4] deals with DLD1. Put plainly: TCF/Wnt firefly luciferase reporter signal relative to plate median (fraction of plate median); higher = higher Wnt reporter signal. As to conditions: 5 µM; treatment time 24 h; reporter: 7TFP. In a few lines:
as §1
A general note: A reporter such as luciferase makes a cellular process visible.

In test [5] the test system is SW480. The test is described as above. Conditions: 5 µM; treatment time 24 h; reporter: 7TFP. In a few lines:
as §1

On to `CCC(=O)C(CC)C(O)C(C)CC(C)C1OC(=O)CC2(O)CC=C(C)C(O2)/C(C)=C/CCCC(OC2CC(OC(N)=O)C(O)C(C)O2)/C=C\C(C)C(O)C1C` (stereo not given), for which the cell viability was determined as 1.08 ± 0.16 in test [1], 1 in test [2] and 0.99 ± 0.015 in test [3]. Further, the entries for the “TCF/Wnt firefly luciferase reporter signal” value in test [4] and in test [5] were 0.87 ± 0.067 and 0.974 ± 0.025, respectively.

In the case of `Cc1cc(=O)n(-c2ccccc2)n1C`, the cell viability in test [1] came to 1.03 ± 0.081; in test [2], 0.94 ± 0.026; in test [3] it was 1.01 ± 0.034. For the same compound, the results for the “TCF/Wnt firefly luciferase reporter signal” value in test [4] and in test [5] were 1.11 ± 0.2 and 1.075 ± 0.0071, respectively.

Consider `CCOC(=O)n1ccn(C)c1=S`, for which the cell viability in test [1] came to 0.985 ± 0.05; in test [2], 1.12; in test [3], 1.01 ± 0.035. Besides, the “TCF/Wnt firefly luciferase reporter signal” value in test [4] stood at 0.9725 ± 0.0021; in test [5], 1.04 ± 0.014.

Regarding `COc1ccc(-c2oc3cc(OC)c(OC)c(OC)c3c(=O)c2OC)cc1`, the cell viability in test [1] came out at 0.978 ± 0.06; in test [2], 0.918 ± 0.06; in test [3] it was 1.02 ± 0.021. Moreover, the “TCF/Wnt firefly luciferase reporter signal” value in test [4] was 1.055 ± 0.0071; in test [5], 0.917 ± 0.087.

`Cc1cc(O)c2c3c(ccc2c1)C(=O)c1c(O)cccc1C3=O` [Tetrangulol]: the cell viability in test [1] came to 1.02 ± 0.065; in test [2], 0.985 ± 0.018; in test [3] it was 0.972 ± 0.015. The “TCF/Wnt firefly luciferase reporter signal” value worked out at 0.978 ± 0.023 in test [4] and 0.974 ± 0.035 in test [5].

Regarding `OC(c1cc(C(F)(F)F)nc2c(C(F)(F)F)cccc12)C1CCCCN1` (stereo not given), the results for the cell viability in test [1], in test [2] and in test [3] were 0.953 ± 0.033, 1.005 ± 0.0071 and 1.02 ± 0.051, respectively. The “TCF/Wnt firefly luciferase reporter signal” value was 1.18 ± 0.028 in test [4] and 1.11 ± 0.057 in test [5].

With `COc1ccc2cc1Oc1ccc(cc1)C[C@H]1c3cc(c(OC)cc3CCN1C)Oc1c(OC)c(OC)cc3c1[C@H](C2)N(C)CC3`, the figures for the cell viability in test [1], in test [2] and in test [3] were 1.04 ± 0.13, 0.897 ± 0.15 and 1.215 ± 0.0071, respectively. Besides, the “TCF/Wnt firefly luciferase reporter signal” value is 0.948 ± 0.025 in test [4] and 0.889 ± 0.071 in test [5].

`CCN(CC)CCNC(=O)COc1ccc(OC)cc1`: the figures for the cell viability in test [1], in test [2] and in test [3] were 0.875 ± 0.03, 0.928 ± 0.035 and 0.973 ± 0.038, respectively. In addition, the entries for the “TCF/Wnt firefly luciferase reporter signal” value in test [4] and in test [5] were 1.09 ± 0.064 and 1.02 ± 0.029, respectively.

On to `C[C@]12CC[C@@H]3c4ccc(O)cc4CC[C@H]3[C@@H]1CCC2=O`, for which the results for the cell viability in test [1], in test [2] and in test [3] were 0.894 ± 0.038, 1.05 ± 0.057 and 0.995 ± 0.064, respectively. Besides, the “TCF/Wnt firefly luciferase reporter signal” value in test [4] was 1.15 ± 0.064; in test [5], 1.07 ± 0.085.

Consider `CC(=O)C12OC(C)(c3ccccc3)OC1CC1C3CCC4=CC(=O)CCC4(C)C3CCC12C` (stereo not given), for which the cell viability in test [1] came to 0.963 ± 0.039; in test [2], 0.987 ± 0.033; in test [3], 0.976 ± 0.035. In addition, the “TCF/Wnt firefly luciferase reporter signal” value was 0.977 ± 0.061 in test [4] and 0.939 ± 0.067 in test [5].

Consider `OCCN1CCN(CCCN2c3ccccc3Sc3ccc(Cl)cc32)CC1`, for which the cell viability in test [1] came to 0.891 ± 0.027; in test [2], 0.917 ± 0.08; in test [3] it was 0.983 ± 0.025. The “TCF/Wnt firefly luciferase reporter signal” value in test [4] was 1.03; in test [5], 0.976 ± 0.13.

Turning to `CN[C@H](CC(C)C)C(=O)N[C@H]1C(=O)N[C@@H](CC(N)=O)C(=O)N[C@H]2C(=O)N[C@H]3C(=O)N[C@H](C(=O)N[C@H](C(=O)O)c4cc(O)cc(O)c4-c4cc3ccc4O)[C@H](O)c3ccc(c(Cl)c3)Oc3cc2cc(c3O[C@@H]2O[C@H](CO)[C@@H](O)[C@H](O)[C@H]2O[C@H]2C[C@](C)(N)[C@H](O)[C@H](C)O2)Oc2ccc(cc2Cl)[C@H]1O`, the cell viability in test [1] stood at 1.08 ± 0.11; in test [2], 1.01 ± 0.014; in test [3] it was 0.979 ± 0.012. Moreover, the results for the “TCF/Wnt firefly luciferase reporter signal” value in test [4] and in test [5] were 1.09 ± 0.057 and 1.02 ± 0.035, respectively.

`CO[C@H]1/C=C/O[C@@]2(C)Oc3c(C)c(O)c4c(O)c(c(/C=N/N5CCN(C)CC5)c(O)c4c3C2=O)NC(=O)/C(C)=C\C=C\[C@H](C)[C@H](O)[C@@H](C)[C@@H](O)[C@@H](C)[C@H](OC(C)=O)[C@@H]1C`: the cell viability stood at 1.01 ± 0.064 in test [1], 1.07 ± 0.13 in test [2] and 1.05 ± 0.028 in test [3]. For the same compound, the “TCF/Wnt firefly luciferase reporter signal” value in test [4] stood at 1.01 ± 0.037; in test [5], 1.08 ± 0.057.

For `O=C1c2cccc(O)c2C(=O)c2c(O)cccc21`, the cell viability in test [1] is 0.96 ± 0.013; in test [2] it was 0.923 ± 0.12; in test [3], 0.992 ± 0.054. Besides, the “TCF/Wnt firefly luciferase reporter signal” value in test [4] came out at 0.958 ± 0.12; in test [5] it was 1 ± 0.051.

Regarding `CCN1CCN(C(=O)N[C@@H](C(=O)N[C@@H]2C(=O)N3C(C(=O)O)=C(CSc4nnnn4C)CS[C@H]23)c2ccc(O)cc2)C(=O)C1=O`, the cell viability is 0.973 ± 0.053 in test [1], 1.06 ± 0.035 in test [2] and 0.951 ± 0.023 in test [3]. For the same compound, the “TCF/Wnt firefly luciferase reporter signal” value in test [4] worked out at 0.886 ± 0.042; in test [5], 1.01 ± 0.098.
